Screening results: PubChem BioAssay, The Scripps Research Institute Molecular Screening Center
M1 PAM: human M1 muscarinic receptor positive allosteric modulators, primary screen, CHO-K1 cells, Fluo-8 calcium fluorescence, 1536-well; hit rate 0.088% among 360,000; Muscarinic acetylcholine receptor M1 (Homo sapiens), P11229; activation, % at 3 µM; AID 588819, 2011; CHO-K1 hM1, ACh EC20; 0% = ACh EC20, 100% = maximal ACh; in the data active means activation above about 19%, passing the limit was not always enough
Target sequence (P11229 whole entry, looked up): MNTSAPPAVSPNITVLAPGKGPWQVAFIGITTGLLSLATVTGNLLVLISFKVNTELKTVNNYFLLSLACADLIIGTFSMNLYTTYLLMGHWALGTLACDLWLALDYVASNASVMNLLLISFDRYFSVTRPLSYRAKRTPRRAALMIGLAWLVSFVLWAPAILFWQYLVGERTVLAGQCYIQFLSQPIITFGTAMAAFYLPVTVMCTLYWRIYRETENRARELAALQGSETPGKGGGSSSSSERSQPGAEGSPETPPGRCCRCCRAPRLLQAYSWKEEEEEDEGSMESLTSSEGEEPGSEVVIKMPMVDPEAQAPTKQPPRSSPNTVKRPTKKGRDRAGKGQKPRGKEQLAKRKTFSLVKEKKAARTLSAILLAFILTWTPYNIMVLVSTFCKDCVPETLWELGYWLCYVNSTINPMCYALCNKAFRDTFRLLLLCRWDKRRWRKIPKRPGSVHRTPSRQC
CHRM1 antagonist: human M1 muscarinic receptor antagonists, primary screen, CHO-K1 cells, Fluo-8 calcium fluorescence, 1536-well; CHO-K1 hM1, ACh EC80 antagonist; inhibition, % at 3 µM; hit rate 1.3% among 360,000; AID 588852, 2011;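 active means percent inhibition above its own plate's cutoff, namely the mean of that plate's compound wells plus 3 SD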;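 further: peak over basal fluorescence ratio during 140 s after agonist addition; 0% = ACh EC80 plus DMSO and 100% = DMSO alone without agonist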
CHO-K1 Ca ag: counter-screen for M1 agonists: effect in parental CHO-K1 cells | Fluo-8 calcium fluorescence; scaled to maximal ATP response, vehicle zero | activation, % at 3 µM | hit rate 0.48% among 360,000 | AID 602248, 2012; in the data active means activation above about 15%;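 further: untransfected CHO-K1 host cells lacking M1 receptor as counterscreen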
CHRM1 agonist: human M1 muscarinic receptor agonists, primary screen, Fluo-8 calcium fluorescence, CHO-K1 cells, HTS. hit rate 0.33% among 360,000. Muscarinic acetylcholine receptor M1 (Homo sapiens), P11229. CHO-K1 hM1, agonist mode; 0% DMSO, 100% acetylcholine EC100. AID 588814, 2011. activation, % at 3 µM;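 active means activation above the run's mean compound activation plus 3 SD, cut at about 16% in these data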;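 further: peak over basal fluorescence ratio within a 140 s kinetic read after compound addition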
CHO-K1 Ca antag: M1 antagonist counterscreen hit in parental CHO-K1 cells; ATP-induced calcium, Fluo-8 fluorescence; inhibition, % at 3 µM; hit rate 0.6% among 360,000;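 active means inhibition above a per-plate cutoff, the plate's mean sample inhibition plus 3 SD, cut at about 24% in these data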;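 further: 0% = DMSO plus EC80 ATP and 100% = DMSO alone without ATP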
M1 PAM parental: nonselective calcium activators in parental CHO-K1 cells, primary screen, counter-screen for M1 PAM project, cell-based, Fluo-8 calcium fluorescence, full deck, 1536-well; AID 602247, 2012; activation, % at 3 µM; ATP EC20; 0% at ATP EC20, 100% at ATP max; hit rate 0.02% among 360,000;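 active means activation above the run cutoff, the mean activation of all test compounds plus 3 SD, cut at about 40% in these data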;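 further: peak over basal fluorescence ratio in a 140 s read after ATP addition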
Starred values were filed as active, the others as inactive. Shown are actives, neighbours in structure and some others; about 2.4% of the full set was active somewhere.

SMILES | M1 PAM | CHRM1 antagonist | CHO-K1 Ca ag | CHRM1 agonist | CHO-K1 Ca antag | M1 PAM parental
O=C1Nc2ccc(Br)cc2/C1=C/C(=O)c1ccc2c(c1)OCO2 | 7.6 | 15.2 | 2.2 | 10.3 | 11.8 | -1.3
COCCSc1ccccc1C(=O)Nc1cc(C)cc(C)c1 | 6.0 | 0.4 | -0.1 | -6.7 | -7.7 | 9.2
O=C1c2ccccc2S(=O)(=O)N1Cc1cccc(S(=O)(=O)N2CCOCC2)c1 | -1.1 | 4.9 | 2.8 | -1.6 | -4.5 | 0.7
CCCn1c(-c2ccc(F)cc2)n[nH]c1=S | 3.2 | 0.1 | -0.2 | -6.5 | 2.4 | -4.3
Cn1c(=O)c2c(nc(CN3CCN(CCO)CC3)n2Cc2cccc3ccccc23)n(C)c1=O | 0.6 | 9.2 | 0.0 | -4.0 | 25.6* | -7.9
CCCCCCCCC[n+]1cccc2c3ccccc3ccc21 | -22.3 | 94.6* | 2.6 | -0.7 | 20.4 | 1.7
CCOc1cc(C2NC(=O)c3ccccc3O2)ccc1OC (configuration not stated) | 9.3 | -8.8 | 0.9 | -3.0 | -3.7 | 15.3
CN1CCN(c2nc3c(c(=O)n(C)c(=O)n3C)n2Cc2ccccc2Cl)CC1 | -28.2 | 57.4* | 0.0 | -10.4 | 0.3 | 0.9
Cc1ccccc1-n1nc2c(c1NC(=O)CCCl)CSC2 | 12.1 | -19.1 | 0.5 | -1.9 | -6.3 | 22.2
NC(=O)c1nsc(C(=O)N(c2ccccc2)C(C(=O)NCc2ccc(F)cc2)c2ccc(O)cc2)c1N (configuration not stated) | -9.2 | 26.9* | 10.1 | -0.6 | 9.7 | -2.3
CC(C)(C)OC(=O)N1CC(O)CC1C(=O)OCC(=O)c1ccccc1 (configuration not stated) | 4.0 | 4.4 | 0.3 | 0.2 | 9.6 | -4.9
COc1c(Cl)cnn(-c2ccc(Cl)c(Cl)c2)c1=O | 15.4 | -7.3 | 16.8* | -12.9 | -5.9 | 25.7
Cc1ccc(NS(=O)(=O)c2ccc(-n3cccn3)cc2)cc1F | -6.7 | 10.1 | 5.2 | 1.1 | -7.4 | 4.4
O=c1cc(NS(=O)(=O)c2ccccc2)nc(SCc2c(Cl)cccc2Cl)[nH]1 | -10.2 | 21.1 | 0.1 | -4.5 | 18.8 | -5.2
COc1ccc(NC(=O)CCNC(=O)C2CCN(S(=O)(=O)c3ccc(OC)cc3)CC2)cc1 | 6.7 | -5.0 | 0.6 | -0.9 | -4.9 | 1.2
CC(C)c1nc2c(c(=O)c3ccccc3n2C)c(=O)n1CCc1ccccc1 | -24.8 | 34.2 | 20.8* | 19.6* | -6.4 | 14.5
O=C1ON=C(c2ccccc2)/C1=C/c1ccc(-c2ccccc2[N+](=O)[O-])o1 | 8.7 | 11.0 | 0.6 | -1.3 | -2.6 | 8.2
CCC(=O)Nc1ccc2c(c1)nc1n2CCSC1 | 0.2 | 9.3 | 0.1 | -2.6 | 23.7* | -6.7
O=C(CNC1CCCCC1)Nc1cccc([N+](=O)[O-])c1 | 9.5 | -5.2 | -0.6 | -0.9 | 5.2 | -25.0
CCSc1nnc(NC(=O)NC(C)(C(F)(F)F)C(F)(F)F)s1 | -0.8 | 3.7 | 9.3 | -5.0 | 4.5 | 16.5
CC1=CC(C)(C)NC(=S)N1c1ccc(C)cc1 | 5.2 | -5.9 | 1.6 | -5.5 | -15.0 | 6.8
COc1ccc(CNC(=O)c2cc3c(C)nc4ccccc4c3o2)c(OC)c1 | -18.6 | 36.8* | 7.9 | -5.5 | 14.5 | 2.0
Cc1ccc(CC(=O)Nc2ccccc2-c2ccccc2)cc1C | -6.7 | 10.4 | -0.8 | -8.0 | 24.7* | -14.1
COc1ccc(N2CCN(C(=O)C3CCN(S(=O)(=O)c4cccs4)CC3)CC2)cc1 | 4.6 | -0.5 | 1.6 | -9.8 | 1.4 | 4.5
CCc1ccc(C(=O)C[n+]2cccc3cc(OC)ccc32)cc1 | -28.7 | 59.4* | -0.5 | -8.9 | 3.0 | 7.6
CCCOC(=O)C1=C(C)NC2=C(C(=O)CCC2)C1c1ccc(N(C)C)cc1 (configuration not stated) | -25.3 | 25.9* | -0.5 | -9.7 | 2.4 | 8.2
c1ccc(-c2cn(-c3ccccc3)c3[n+]2CCCS3)cc1 | -5.9 | 7.0 | 0.1 | -8.5 | 0.7 | -10.2
